Bioassay records: PubChem BioAssay, Zoeller Lab, School of Medicine, Boston University
PL synth Enamine = phospholipid synthesis inhibitors, CHO cells, primary screen, ZR-82 cells, Enamine library, screen 3; ZR-82 CHO cells, pyrene fatty acid UV survival, CellTiter Blue; peroxisome-deficient CHO-K1 mutant line; plus DGAT-1, DGAT-2 and ACAT inhibitors; calls only at 10 µM; 0.4% of 20,000 active;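 active means cell survival signal 2 SD away from solvent-only control wells, confirmed on one or two retests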;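 further: 3 h compound exposure then viability read about one day after UV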
Starred values were filed as active, the others as inactive; i = inactive; + = active, no number. The entries come from a sample that favours hits as a whole.

SMILES | PL synth Enamine
Cc1cc(C)c2[nH]c(O)c(N=Nc3ccccn3)c2c1 | +
c1ccc(-n2c(SCc3cn4ccccc4n3)nc3ccccc32)cc1 | i
COc1cc(-c2nc3ncc(Br)cc3[nH]2)cc(OC)c1OC | i
CN(C)P(=Nc1ccc([N+](=O)[O-])cc1Br)(N(C)C)C(C)(C)C | i
CN1c2ccccc2C(C)(C)C12C=Cc1cc([N+](=O)[O-])ccc1O2 (stereo not drawn) | i
CN(C)c1ccc(N=Nc2ccccc2Cl)cc1 | +
Fc1cccc(F)c1/C=N/n1c(-c2cc3ccccc3o2)csc1=NCCc1ccccc1 | +
ClC1(Cl)CC1CNc1ncnc2sccc12 (stereo not drawn) | +
Cc1ccc(-c2nnc(-n3nnc4cc(C)c(C)cc43)c3ccccc23)cc1C | i
CC(C)CN(C(=O)CN(C)C(=O)CC1CCCC1)c1c(N)n(CC(C)C)c(=O)[nH]c1=O | i
Cc1sc2ncnc(N=Nc3c(O)[nH]c4ccc(C(C)C)cc34)c2c1C | i
Clc1ccc(-c2cc(-c3nnc(SCC4CCCO4)o3)c3ccccc3n2)cc1 (stereo not drawn) | i
CCOC(=O)c1c(N)sc(C(N)=O)c1C | i
CN1/C(=C\P(=Nc2ccc(S(N)(=O)=O)cc2)(OCC2CCCO2)c2ccccc2)C(C)(C)c2ccccc21 (stereo not drawn) | i
O=S(=O)(c1ccc2c(c1)CCC2)N1CCCC1c1ccc2c(c1)OCCO2 (stereo not drawn) | i
CN(C)CCCN1C(=O)C(O)=C(C(=O)c2cccs2)C1c1ccco1 (stereo not drawn) | i
Cc1ccc(-n2nc(C)c(N=Nc3ccccc3C)c2N)cc1 | i
FC(F)(F)c1cccc(/C=N/Nc2nncc3ccccc23)c1 | i
Cc1c(C2Sc3ccccc3NC2=O)c2ccccn2c1C1Sc2ccccc2NC1=O (stereo not drawn) | +
O=S(=O)(Nc1cccc(C(F)(F)F)c1)c1cccc(N=C2C=C(c3ccccc3)C(O)(c3ccccc3)C2)c1 (stereo not drawn) | i
Brc1cc2c(cc1COc1ccc(-c3nnco3)cc1)OCO2 | i
S=C(N/N=C/c1cccs1)NC1CCCCC1 | +
CN=c1scc(-c2ccc(Br)cc2)n1/N=C/c1ccccc1F | i
Fc1ccc(/C=N/Nc2nncc3ccccc23)cc1F | i
CN=c1scc(-c2ccccc2F)n1/N=C/c1ccccc1F | +
SMILES | PL synth Enamine
c1ccc(N/N=C2\CCCc3ccccc32)nc1 | i
Fc1ccc(C2=CC(c3ccccc3)n3ncnc3N2)cc1 (stereo not drawn) | i
CN(C)c1ccc(N=Nc2ccccc2Br)cc1 | +
CN(C)S(=O)(=O)N1CCN(c2ccc([N+](=O)[O-])c(NC3CC3)c2)CC1 | i
CC1(C)C2CC=C(/C=N/NC(=S)NC3CCCCC3)C1C2 (stereo not drawn) | +
O=[N+]([O-])c1ccc(N/N=C2\CCc3ccccc32)cc1 | +
Nc1cc(S(=O)(=O)N2CCOCC2)ccc1O | i
C=CCNC(=S)Nc1ccc(F)c(Cl)c1 | i
CCOP(=O)(OCC)C1(C)N(C)c2ccc(N=Nc3ccc([N+](=O)[O-])cc3)cc2C1(C)C (stereo not drawn) | +
C=CCn1sc(N)c(C(=O)OCC)c1=S | +
CN(C)S(=O)(=O)c1ccc(Cl)c(N=Nc2sc(N)nc2-c2cc(F)ccc2F)c1 | i
O=S(=O)(c1ccc(N2CCCC2c2ccc3c(c2)OCCO3)nc1)N1CCCC1 (stereo not drawn) | i
Fc1ccc(Br)cc1/C=N/n1c(-c2ccc(Cl)cc2)n[nH]c1=S | i
O=[N+]([O-])c1cccc(NN=C2c3ccccc3-c3ccccc32)c1 | i
CN(C)S(=O)(=O)c1ccc(N=Nc2sc(N)nc2-c2cc(F)ccc2F)cc1 | i
Cc1cc(C(=O)CN2C(=O)C(=O)N(C3CCCC3)C2=O)c(C)n1Cc1cccs1 | i
Cc1cc(C)nc(NNc2ncnc(N)c2[N+](=O)[O-])n1 | i
Fc1ccc(NN=C2c3ccccc3-c3ccccc32)cc1 | +
CN(C)C(=O)Cn1cnc2sc3c(c2c1=O)CCCC3 | i
C/C(=N\Nc1ncnc2sc(C)c(C)c12)c1ccc(Cl)s1 | +
Cc1cc(C(=O)COC(=O)C2CC3CCCC(C2)C3=O)c(C)n1C (stereo not drawn) | i
c1ccc(N=Nc2ccc(-n3nncc3C34CC5CC(CC(C5)C3)C4)cc2)cc1 | i
CC(NS(=O)(=O)c1ccc(F)c(F)c1)C12CC3CC(CC(C3)C1)C2 (stereo not drawn) | i
C=CCN=c1scc(-c2ccccc2)n1/N=C/c1ccc(O)cc1O | i
Cc1cc(Sc2ncnc(N)c2[N+](=O)[O-])ncn1 | +
SMILES | PL synth Enamine
CN(C)c1ccc(N=Nc2ccc([N+](=O)[O-])cc2C(F)(F)F)cc1 | +
O=[N+]([O-])c1ccc(Cl)c(S(=O)(=O)Nc2ccc(SC(F)F)cc2)c1 | i
COc1cccc2cc(/C=C/c3ccc4ccccc4n3)oc12 | i
Cc1[nH]c2ccccc2c1C(c1c(C)[nH]c2ccccc12)C(C)C | i
CSc1ccccc1N=C/C=C1/N(C)c2ccccc2C1(C)C | i
O=[N+]([O-])c1cccc(-n2nncc2C23CC4CC(CC(C4)C2)C3)c1 | i
O=[N+]([O-])c1cc(C(F)(F)F)cc([N+](=O)[O-])c1N/N=C1/CCCc2ccccc21 | i
Cc1n[nH]c(C)c1N | i
Cc1sc2nc(CN3CCCC3)nc(Sc3nnnn3Cc3cccs3)c2c1C | i
Cc1ccc(C(C)(C)C)cc1S(=O)(=O)Nc1nc2ccccc2nc1Sc1nnc2cc(C)c3ccccc3n12 | i
Cc1nc2sccn2c1-c1nc(-c2cc(C)n(CC3CCCO3)c2C)cs1 (stereo not drawn) | i
Clc1ccc(NN=C2c3ccccc3-c3ccccc32)cc1 | i
O=C(Nc1nnc(C2CC2)s1)c1cc2c(=O)n3ccccc3nc2s1 | i
Cc1ccc2nc(N=C(N)N)[nH]c2c1 | i
C=CCN=c1scc(-c2ccc(OC(F)F)cc2)n1/N=C(\C)c1ccc2c(c1)OCCO2 | i
CN(C)c1ccc(/C=C/c2cccc[n+]2C)cc1 | i
CC(C)(C)OC(=O)NNC(=O)CNC(=O)c1ccc(Br)o1 | i
Oc1ccccc1C=Nc1ncn[nH]1 | i
Cc1cccc(N=Nc2c(C)nn(-c3ccccc3)c2N)c1C | i
C=C(C)CNC(=S)N/N=C/C1=CCC2CC1C2(C)C (stereo not drawn) | i
OC12CC3CC(C1)CC(c1cc(-c4ccccc4Cl)c4cc(Cl)ccc4n1)(C3)C2 | i
C[N+](C)(Cc1ccc(Cl)cc1)NCc1ccc(Cl)cc1 | i
CN1/C(=C\C=Nc2ccc(I)cc2)C(C)(C)c2ccccc21 | i
CN1CCC(C(=O)C(F)(F)F)=C1NNc1ccccc1 | i
COCCN=c1scc(-c2ccc(OC(F)F)cc2)n1/N=C(\C)c1ccc2c(c1)OCO2 | i
Cc1nc(-c2ccc(CN)s2)cs1 | i
CCOC(=O)c1c(N)oc(C)c1C(C)=O | i
Oc1ccc(-n2nnnc2SCc2ccc(-n3ccnc3)cc2)cc1 | i
Cc1nc2nc(C(F)(F)F)[nH][n+]2c(C)c1CCC(=O)O | i
NC(=S)N=Nc1c2[nH]c3ccccc3nc-2c2ccccc12 | i
